Results reported in PubChem BioAssay AID463212 (Sanford-Burnham Center for Chemical Genomics, 2010).
Screen size: about 330,000 compounds; about 4,400 (1.3%) were called active.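 The calls were made as follows: active = growth inhibition of the mutant yeast at or above 50%; inactive = the rest.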 What follows is part of a selection rich in actives, with near analogues and random picks from the rest.

Test: growth inhibitors of tim23-1 mutant yeast, primary screen, luminescence, uHTS (AID 463212);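 also: temperature-sensitive mutant grown at 25 °C; plate controls were DMSO-treated mutant yeast for no effect and medium wells lacking yeast for full effect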
Details: S. cerevisiae tim23-1 growth, BacTiter-Glo luminescence, 24 h; at 20 µM; hits give high values

| Compound | inhibition |
| --- | --- |
| Cc1cc(C)c(-c2c(O)c3ccccc3n(C)c2=O)c(C)c1 | 4.89% (inactive) |
| O=C1CC(C(F)(F)C(F)(F)C(F)(F)C(F)(F)F)=Nc2ccccc2N1 | 15.9% (inactive) |
| CC[N+](C)(CC)CCC[n+]1c(-c2ccccc2)c2cc(N)ccc2c2ccc(N)cc21 | -96.2% (inactive) |
| COc1ccc(CC2c3cc(OC)c(OC)cc3CC[N+]2(C)CCC(=O)OCCCCCOC(=O)CC[N+]2(C)CCc3cc(OC)c(OC)cc3C2Cc2ccc(OC)c(OC)c2)cc1OC (stereo not given) | 3.67% (inactive) |
| Cc1cc(NC(=O)CSC2=NS(=O)(=O)c3cc(Cl)ccc3N2)no1 | 11.8% (inactive) |
| Cn1c2ccccc2c2c(C(=O)N3CCN(c4ccc(F)cc4)CC3)cn(C3CCCC3)c(=O)c21 | 31.3% (inactive) |
| CCCc1[nH]nc2c1C(c1ccc(OC)c(Cn3nc(C)c(Br)c3C)c1)C(C#N)=C(N)O2 (stereo not given) | 0.046% (inactive) |
| COC(=O)N/N=C/c1ccc(-c2ccc(Cl)c(Cl)c2)o1 | 54.7% (active) |
| CCc1noc(C)c1C(=O)Nc1nc(-c2ccccc2)cs1 | 22.5% (inactive) |
| COc1ccc2c(c1)O/C(=C\c1ccccc1O)C2=O | 0.978% (inactive) |
| Cc1ccc2c(c1)C1C[N+](C)(CC(=O)c3ccccc3)CCC1N2C(=O)c1ccccc1Cl (stereo not given) | -4.6% (inactive) |
| N#C/C(=C\c1ccc(O)c(O)c1)C(=O)NCc1ccccc1 | 12.3% (inactive) |
| CC(=O)Oc1ccc2c(c1)C(=O)c1ccccc1C2=O | 50.2% (active) |
| Cc1ccc(C(=O)OC2CCCN(C)C2)cc1 (stereo not given) | -2.9% (inactive) |
| Cc1cc(C)cc(OCC(=O)O/N=C(\N)Cc2ccc([N+](=O)[O-])cc2)c1 | 26.9% (inactive) |
| CC(C)CNC(=O)CC(c1ccccc1)c1c(O)ccc2ccccc12 (stereo not given) | 11.2% (inactive) |
| CCc1[nH]nc(C(=O)N2CCCC(CNS(=O)(=O)c3cccs3)C2)c1C (stereo not given) | 0.752% (inactive) |
| N#C[C@]1(S(=O)(=O)c2ccccc2)C[C@@H]2ON=C(c3cccc(Br)c3)[C@@H]2C1 | 24.4% (inactive) |
| FC(F)(F)c1cccc(NC(=S)Nc2cccc(Cl)c2)c1 | 46.1% (inactive) |
| CC1CCN(C(=S)c2cccc([N+](=O)[O-])c2)CC1 | 21.4% (inactive) |

| Compound | inhibition |
| --- | --- |
| CCc1ccccc1NC(=O)CN(c1ccc(OC)cc1OC)S(=O)(=O)c1ccccc1[N+](=O)[O-] | 50.4% (active) |
| COc1cccc2c1CCC(NC(C)=O)C2=O (stereo not given) | 0.522% (inactive) |
| O=C(CC1CCCCC1)NCc1ccccc1 | 14.8% (inactive) |
| Cc1noc(C)c1-c1ccc2ncnc(NC(C)c3ccco3)c2c1 (stereo not given) | 5.06% (inactive) |
| Cc1ccc(NNC(=O)c2c(F)cccc2Cl)cc1Cl | 44.2% (inactive) |
| O=C(Oc1ccc([N+](=O)[O-])cc1)c1ccc2ccccc2n1 | 69.8% (active) |
| Cc1ccccc1N1CC(C(=O)Nc2ccc3c(c2)OCO3)CC1=O (stereo not given) | 2.96% (inactive) |
| Cn1c(=O)c(C(=O)Nc2ncccn2)c(O)c2ccccc21 | 60% (active) |
| CCOc1cc(/C=C2\SC(N3CCCC(C)C3)=NC2=O)ccc1O (stereo not given) | 51.4% (active) |
| COc1ccc(S(=O)(=O)N2CCN(C(C)C(=O)Nc3ccc(C(C)C)cc3)CC2)cc1 (stereo not given) | 50.6% (active) |
| Cc1c(S(=O)(=O)NC(C)c2ccccc2)c(=O)n(C)c(=O)n1C (stereo not given) | 0.038% (inactive) |
| O=C(COC(=O)c1cc[n+]([O-])cc1)Nc1ccc(Cl)c(C(F)(F)F)c1 | 5.05% (inactive) |
| COc1ccc(-c2cc(C)nc3nc(N)nn23)cc1 | 8.84% (inactive) |
| COc1ccc(-c2nc3cc(C)ccn3c2NC2CCCCC2)cc1SC1CCCCC1 | 52.3% (active) |
| Cc1cc2c(cc1C)N(C(=O)CN1C(=O)c3ccccc3C1=O)C(C)(C)c1ssc(=S)c1-2 | 30.3% (inactive) |
| COC(=O)c1c(NC(=O)CCN2CCOCC2)sc2c1CCCC2 | 26% (inactive) |
| COc1ccc(C(=O)Nc2cc(C)c(NC(=O)c3ccccc3OC)cn2)cc1 | 28.7% (inactive) |
| COc1ccc2sc(-c3ccccc3OC)c(-c3ccc(OCCN4CCCC4)cc3)c2c1 | -0.331% (inactive) |
| Cc1cc(=O)cc(C)[nH]1 | 9.7% (inactive) |
| CCCSC(=S)NC1CCS(=O)(=O)C1 (stereo not given) | 8.59% (inactive) |

| Compound | inhibition |
| --- | --- |
| CCCc1[nH]nc2c1C(c1ccc(OC(=O)c3ccco3)cc1)C(C#N)=C(N)O2 (stereo not given) | -11.4% (inactive) |
| COc1cc2ccccc2cc1C(=O)N1CCOCC1 | 22.5% (inactive) |
| CCCNC(=O)Nc1ccccc1C(=O)Nc1ccc(OC)cc1 | 11% (inactive) |
| Cc1ccoc1C(=O)Nc1cccc(Oc2ccccc2)c1 | 77.9% (active) |
| S=C(NCCCc1ccccc1)Nc1ccc(Br)cc1 | 62.8% (active) |
| Cc1ccc2nc(/C(C#N)=C\c3ccc(OC(=O)c4cccs4)cc3)[nH]c2c1 | -4.69% (inactive) |
| CCSc1sc(CC)cc1C=O | -3.29% (inactive) |
| O=C1C(=O)N(CCCO)C(c2ccccc2)/C1=C(\O)c1ccc(Br)cc1 (stereo not given) | 6.61% (inactive) |
| N/C(=N\OC(=O)CCc1ccccc1)c1cccnc1 | 18.1% (inactive) |
| Cc1cccc(CS(=O)(=O)c2ncc(Cl)c(C(=O)Nc3ccc(F)cc3)n2)c1 | 39.1% (inactive) |
| COc1ccc(C(c2nnnn2C2CCCCC2)N2CCN(c3ccccc3F)CC2)cc1 (stereo not given) | 14.3% (inactive) |
| CC(OC(=O)c1ccc2ccccc2n1)C(=O)c1ccccc1 (stereo not given) | 10.7% (inactive) |
| C/C(=N\NC(=S)NCc1ccccc1)C1CCCCC1 | 22.7% (inactive) |
| Cn1c(Nc2ccccc2)cc(=O)n(C)c1=O | 6.86% (inactive) |
| NC(=O)c1ccsc1NC(=O)c1ccco1 | 6.25% (inactive) |
| CC1(C)C=Cc2c(ccc3c2OC[C@@H](c2ccc(O)cc2O)C3)O1 | 81.8% (active) |
| C/C(=N\NC(=S)NCc1ccccc1)c1ccc(Cl)cc1 | 56% (active) |
| CC(=O)O[C@H]1CC[C@@]2(C)[C@@H](CC[C@@H]3[C@@H]2CC[C@]2(C)[C@@H](C(C)(C)O)C[C@@H]32)C1 | 28.2% (inactive) |
| CCCCOc1ccc(C(=O)NCC(=O)OCC(=O)c2c(N)n(C)c(=O)n(C)c2=O)cc1 | 7.23% (inactive) |
| Oc1c(Cl)cc(Cl)cc1/C=N/c1ncn[nH]1 | 31.4% (inactive) |
